Source: PubChem BioAssay (NCI)
“And” between values parts separate entries of the source, which are not always exact repeats. Identical values can stand only once. The panel holds about 83,000 compounds, 20% with a hit somewhere; the sample as a whole holds those more often.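 Results are percent growth after 48 hours of single-concentration exposure. 100 means growth as in untreated cells, lower positive values show inhibition; negative values down to -100 show cell death.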 The source made the active and inactive calls.

System: HS 578T breast
Assay: NCI-60 one-dose screen, 48 h (100 = growth as untreated, 0 = no growth, -100 = all killed)
Conditions: 0.25 µM
Protocol: Growth inhibition of the HS 578T human tumor cell line is measured as a screen for anti-cancer activity. Cells are grown in 96 well plates and exposed to the test compound for 48 hours. Compounds are tested at a single concentration, which is 10^-5 M for most compounds. The reported endpoint is percent growth (GI% or GIPRCNT), where numbers from 0 - 100% represent growth inhibition, and numbers from -100% - 0 represent cell death. For example, a value of 40 represents 60% growth inhibition. A value of 0 means no net growth occurred over the course of the experiment. A value of -40 indicates 40% of cells at the beginning of the experiment died by the end of the experiment. A value of -100 means all cells are dead at the end of the experiment.
NCI-60 Human Tumor Cell Lines Screen was performed using the standard one-dose NCI protocol, which is described in more detail at https://dtp.cancer.gov/discovery_development/nci-60/default.htm.
Compounds with GIPRCNT values below 10 were considered active. Activity score was based on GIPRCNT using the following formula: […]
Score is 0 for GIPRCNT values of 100 or above, 50 for GIPRCNT values of 0, and 100 for GIPRCNT values of -100.

Structure (SMILES) | growth
CCCCCCCCCCCCCCCc1ccc(Cl)c(O)c1Cl (tested in a mixture with another compound) | 63.9% (inactive)

Same assay, conditions: 1 µM

Structure (SMILES) | growth
CNC(=O)c1cc(Oc2ccc(CC(=O)Nc3cc(C(C)(C)C)nn3C)cc2)ccn1 | 81.4% (inactive)

Same assay, conditions: 10 µM

Structure (SMILES) | growth
CCc1ccccc1-n1c(N)c(C#N)c(-c2ccc(OC)c(OC)c2)c(C#N)c1=O | 116% (inactive)
CNC(=O)c1cc(Oc2ccc(CC(=O)Nc3cc(C(C)(C)C)nn3C)cc2)ccn1 | 65.4% (inactive)
CCCCCCCCCCCCCCCc1ccc(Cl)c(O)c1Cl (tested in a mixture with another compound) | 105% (inactive)

Same assay, conditions: 10 µM unless noted

Structure (SMILES) | growth
COc1ccc2c(=O)cc(-c3ccccc3)[nH]c2c1 | 31.5% (inactive) and 58.9% (inactive)
Nc1ccc2ccc(N)cc2c1 | 104% (inactive)
CCN(CC)CCC(CNc1ccnc2cc(Cl)ccc12)c1ccc(OC)cc1 (stereo not given) | 74% (inactive)
O=[N+]([O-])c1ccc(Oc2ccccc2)cc1 | 100% (inactive)
O=[N+]([O-])c1ccc2nc3c4ccccc4c4ccccc4c3nc2c1 | 79.9% (inactive)
COc1ccc(CCN(C)CCCC(C#N)(c2ccc(OC)c(OC)c2)C(C)C)cc1OC (stereo not given) | 99.8% (inactive) and 88.1% (inactive) and 93.6% (inactive)
CC(CN=Cc1ccccc1O)N=Cc1ccccc1O (stereo not given) | 90.7% (inactive)
C[N+](C)(C)CN1C(=O)c2ccccc2C1=O | 103% (inactive)
ClC/C=C/CSc1ncnc2nc[nH]c12 | 105% (inactive) and 119% (inactive)
CC(=O)Nc1cccc2c1CCCC2 | 92.8% (inactive) and 110% (inactive)
Cc1nn(-c2ccc(Cl)cc2)c2ncnc(N/N=C/c3ccccc3O)c12 | 81% (inactive) and 56.4% (inactive)
O=C(O)c1cc(C(=O)O)cc([N+](=O)[O-])c1 | 112% (inactive)
O=C(O)CN(CCN(CC(=O)O)CC(=O)O)CCN(CC(=O)O)CC(=O)O | 7.28% (active) and 134% (inactive)
CN(C)c1ccc2nc3ccc(N)cc3[n+](-c3ccccc3)c2c1 | 31.7% (inactive) and 23.4% (inactive)
CC(C)Cc1ccc(C(C)C(=O)NCc2ccc(Cn3c(=O)sn(CCCCl)c3=O)cc2)cc1 (stereo not given) | 106% (inactive) and -11% (active)
COc1ccc(Cn2c(NCCN=C(N)N)nc(=O)n(Cc3ccc(F)cc3)c2=O)cc1 | 87.5% (inactive) and 66.2% (inactive)
O=C(Nc1ccc(Br)cc1)c1cc(Br)ccc1O | -1.71% (active) and -5.35% (active)

Structure (SMILES) | growth
CCCCCn1sc(=O)n(Cc2ccc(CNC(=O)C(C)c3ccc(CC(C)C)cc3)cc2)c1=O (stereo not given) | 98.4% (inactive) and -7.35% (active)
CC(C)(C)c1ccc(O)c(CNC2CCCCC2)c1 | 89.2% (inactive) and 89.9% (inactive)
COc1cc(/C=N/Nc2nc3c([nH]2)c(=O)n(C)c(=O)n3C)ccc1O | 118% (inactive) and 103% (inactive)
CN(C)c1ccc(/C=C(\C#N)c2ccccc2)cc1 | 28.3% (inactive) and 56.2% (inactive) and 28.9% (inactive)
O=C1OC(Oc2ccc(Br)cc2)(c2ccccc2)c2ccccc21 (stereo not given) | 97.6% (inactive) and 84.7% (inactive)
Cc1nn(-c2ccccc2)nc1C(=O)Nc1ccccc1C(=O)NCC1CC1 | 127% (inactive) and 24.2% (inactive)
CCN(CC)CCC(CNc1c2ccc([N+](=O)[O-])cc2nc2cc(OC)c(OC)cc12)c1ccccc1 (stereo not given) | 44.4% (inactive)
O=[N+]([O-])c1ccc(/C=N\NC(=S)Nc2ccc(F)cc2)cc1 | 93.4% (inactive)
CC1CCCC(=O)O1 (stereo not given) | 110% (inactive) and 105% (inactive)
Cc1nnc(NC/C=C/c2ccccc2)s1 | 122% (inactive) and 105% (inactive)
CCN(CC)CCCC(C)Nc1cnc(C(=O)Nc2cc(F)cc3cccnc23)cn1 (stereo not given) | 69.3% (inactive) and 13.7% (inactive)
CC1(C)C2CCC1(CS(=O)(=O)O)C(=O)C2 (stereo not given) | 112% (inactive)
COc1ccc(S(=O)(=O)N2CCOCC2)cc1NC(=O)c1[nH]c(C)c2c1CCCCC2=O | 91.8% (inactive) and 23.1% (inactive)
Cc1cc(-c2ccc(NS(=O)(=O)c3ccccc3)c(C)c2)ccc1NS(=O)(=O)c1ccccc1 | 83.4% (inactive) and 92.6% (inactive)
CN1CCN(C2CCN(C(=O)Nc3cc(Oc4ccc(NC(=O)C5(C(=O)Nc6ccc(F)cc6)CC5)c(F)c4)ccn3)CC2)CC1 | 56.7% (inactive)
N#CC(C#N)=C/C=C/c1cccc([N+](=O)[O-])c1 | -9.4% (active) and -4.55% (active)

Same assay, conditions: 30 µM

Structure (SMILES) | growth
CNC(=O)c1cc(Oc2ccc(CC(=O)Nc3cc(C(C)(C)C)nn3C)cc2)ccn1 | 83.5% (inactive)

Same assay, conditions: 100 µM

Structure (SMILES) | growth
CCc1ccccc1-n1c(N)c(C#N)c(-c2ccc(OC)c(OC)c2)c(C#N)c1=O | 27.2% (inactive)
